Drawing on paper PMC5540273 (PLoS ONE, 2017), this text covers Kd for 10 compounds.

The subject of assay [1] is T1, MRCKB.
T1 construct: gene CDC42BPB

The test system of assay [2] is NLK.
Assay [3] concerns MYLK2.
The subject of assay [4] is MYLK.
In assay [5] the test system is MYLK4.
Assay [6] concerns NEK2.
Assay [7] deals with NEK5.
The test system of assay [8] is T2, NIK.
T2 construct: gene MAP3K14

The test system of assay [9] is T3, NIM1.
T3 construct: gene MGC42105

The subject of assay [10] is T4, OSR1.
T4 construct: gene OXSR1
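Further: kd values determined as follow-up on hits from a single-replicate KINOMEscan panel screen.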

As for `C[C@@H]1CCN(C(=O)CO)C[C@@H]1N(C)c1ncnc2[nH]ccc12`, the Kd in assay [1] and in [2] was greater than 10000 nM each time.

As to `O=C(Nc1n[nH]c2nc(-c3ccco3)c(Br)cc12)c1ccc(CN2CCCC2)cc1.O=C(O)[C@H](O)[C@@H](O)C(=O)O` [SB-742352], the Kd in assay [3] was 120 nM; in [4] it was 1300 nM.

In assay [5], `Nc1nc(-c2cccnc2)c(-c2ccnc3ccccc23)s1` [GW684083] returned a Kd of 490 nM.

Consider `CN1c2ccc(-c3ccc(C(=O)NCCO)cc3)cc2-c2[nH]ncc2S1(=O)=O`, for which the Kd in [4] was found to be 480 nM.

As for `COC(=O)c1c(-c2ccccc2)c2cc(Cl)ccc2c(=O)n1Cc1ccc(S(C)(=O)=O)cc1`, in assay [6], the Kd was greater than 10000 nM.

Compound `CNc1nccc(-c2c(-c3ccc(F)cc3)ncn2CCCN2CCOCC2)n1` [SB-222516] yielded a Kd in [7] greater than 10000 nM.

Turning to `CS(=O)(=O)CCNCc1ccc(-c2ccc3ncnc(Nc4ccc(OCc5ccccc5)c(Cl)c4)c3c2)o1.Cl` [GW574783], in [8], the Kd is greater than 10000 nM.

In the case of `CC(=O)Nc1n[nH]c2ncc(-c3ccccc3)cc12` [SB-548492], the Kd in [9] is greater than 10000 nM.

`CNc1nccc(-c2c(-c3ccc(F)cc3)ncn2C2CCN(C)CC2)n1` [SB-222903] displayed a Kd in assay [2] of 130 nM.

`CCCc1ccc(S(=O)(=O)NC2CCN(c3ccnc(Nc4ccc(OC)cc4)n3)C2)cc1` (stereo not drawn) [GSK1379737]: the Kd in assay [10] was greater than 10000 nM.
